From PubChem
Many of the other results were omitted from the sample, so hits are more common in it than they were.
KDM5B inhibitor = inhibitors of human KDM5B histone demethylase; Potency, µM (highest dose often 57.7 µM), most hits filed as inhibitors; AID 1347165; 220,000 compounds, 2.6% hits; Q9UGL1; KDM5B demethylase, FDH-coupled NADH fluorescence (FDH is formaldehyde dehydrogenase); active means well fitted inhibition curve with a large enough effect; further: 0% is about no effect; nearly all actives have a fitted effect of over 70% in size
Target sequence (Q9UGL1 whole entry, looked up): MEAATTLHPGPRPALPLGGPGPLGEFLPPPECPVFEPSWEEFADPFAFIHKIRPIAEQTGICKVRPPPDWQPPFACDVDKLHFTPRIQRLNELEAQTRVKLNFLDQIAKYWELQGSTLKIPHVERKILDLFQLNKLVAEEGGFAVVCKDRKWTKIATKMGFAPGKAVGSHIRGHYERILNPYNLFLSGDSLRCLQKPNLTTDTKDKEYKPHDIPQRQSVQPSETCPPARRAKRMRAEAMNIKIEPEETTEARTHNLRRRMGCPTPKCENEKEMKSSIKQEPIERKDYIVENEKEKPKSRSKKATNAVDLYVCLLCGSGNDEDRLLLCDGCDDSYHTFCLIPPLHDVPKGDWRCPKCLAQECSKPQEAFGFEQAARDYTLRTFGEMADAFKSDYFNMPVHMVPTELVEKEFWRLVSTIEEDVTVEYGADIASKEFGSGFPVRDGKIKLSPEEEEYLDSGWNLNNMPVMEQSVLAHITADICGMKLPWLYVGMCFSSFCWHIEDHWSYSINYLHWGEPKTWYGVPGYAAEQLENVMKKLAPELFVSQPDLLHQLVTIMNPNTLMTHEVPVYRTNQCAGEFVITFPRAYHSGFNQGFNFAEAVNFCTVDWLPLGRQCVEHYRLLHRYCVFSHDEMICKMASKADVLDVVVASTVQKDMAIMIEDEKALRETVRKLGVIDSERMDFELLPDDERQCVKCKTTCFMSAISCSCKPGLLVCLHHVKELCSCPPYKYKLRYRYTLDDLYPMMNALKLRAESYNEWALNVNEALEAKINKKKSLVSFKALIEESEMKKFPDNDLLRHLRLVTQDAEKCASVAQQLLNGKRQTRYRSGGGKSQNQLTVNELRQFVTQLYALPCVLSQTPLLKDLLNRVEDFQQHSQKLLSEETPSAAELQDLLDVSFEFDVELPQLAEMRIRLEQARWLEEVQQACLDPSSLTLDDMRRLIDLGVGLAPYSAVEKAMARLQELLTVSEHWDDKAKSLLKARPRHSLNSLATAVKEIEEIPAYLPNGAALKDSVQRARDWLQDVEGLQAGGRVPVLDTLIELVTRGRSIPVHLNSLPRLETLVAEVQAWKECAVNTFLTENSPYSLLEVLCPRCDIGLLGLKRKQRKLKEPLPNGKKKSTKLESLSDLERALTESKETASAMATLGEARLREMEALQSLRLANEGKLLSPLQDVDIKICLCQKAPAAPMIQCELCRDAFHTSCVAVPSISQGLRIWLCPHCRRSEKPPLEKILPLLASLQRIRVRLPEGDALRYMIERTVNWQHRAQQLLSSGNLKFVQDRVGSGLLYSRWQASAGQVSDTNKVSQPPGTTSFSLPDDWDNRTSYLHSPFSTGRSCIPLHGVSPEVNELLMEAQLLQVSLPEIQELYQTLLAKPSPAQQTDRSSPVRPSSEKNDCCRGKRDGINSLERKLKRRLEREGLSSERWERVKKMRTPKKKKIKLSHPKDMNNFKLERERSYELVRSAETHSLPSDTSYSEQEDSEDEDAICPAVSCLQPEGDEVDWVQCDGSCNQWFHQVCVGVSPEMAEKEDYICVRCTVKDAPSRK
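Inhibition is measured as reduced NADH fluorescence generation from FDH coupling to formaldehyde release. Truncated KDM5BΔAP at 200 nM final acts on H3K4me3 peptide (12.5 µM in substrate mix) in pH 7.5 HEPES buffer with Tween-20, 30 min, room temperature.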
The depositor's hits bear a star; i = inactive. Potency means the concentration at half of the fitted maximal effect.

SMILES	KDM5B inhibitor
O=C(c1cncs1)N1CCn2nc(C(O)Cc3ccccc3)cc2C1 (centres undefined)	i
CSc1cccc(NC(=O)Cn2c(Nc3cc(C)cc(C)c3)nc(C)cc2=O)c1	28µM*
Cc1ccc(S(C)(=O)=O)cc1C(=O)N1CCCC(c2nc3ccccc3[nH]2)C1 (centres undefined)	i
O=C(Cc1ccc(-n2cnnn2)cc1)N[C@@H]1COCC[C@@H]1OCc1ccccc1	i
COc1cccc(CC(=O)NCc2nnc3ccc(-c4ccccc4)nn23)c1	i
Cc1ccc(-c2nc(C(=O)N3CCN(Cc4ccc5c(c4)OCO5)CC3)no2)cc1	i
O=C(/C=C/c1ccccc1)NCCc1c[nH]c2ccccc12	i
COc1ccc(OCC(=O)N2CCN(C(=O)c3cccc(OC)c3)CC2)cc1	i
COc1ccc(OCC(=O)N2CCC[C@H]2c2nc(-c3ccccc3)no2)cc1	i
COc1cncc(Nc2ncc(-c3cccc(F)c3)c3c2OCC3)c1	32µM*
Cc1oc2cc(OCCN3CCC(C)CC3)ccc2c(=O)c1-c1ccccc1	i
Cc1nc2nc(N)nn2c(C)c1CC(=O)NCCC(C)C	i
Cn1ccc2c(-c3cc(NCCO)nc(N)n3)ccnc21	28µM*
c1ccc(-n2cc(CN3CCC(N4CCSCC4)CC3)nn2)cc1	i
COc1ccc(-c2cc(C(=O)NCC(C)C)c3c(C4CCNC4)nn(C)c3n2)cc1 (centres undefined)	79µM*
Cc1nc(CN2Cc3nc(Nc4ccccc4)ccc3OCC2=O)cs1	i
CC(C)(C)c1cc(C(=O)N2CCN(c3ncccn3)CC2)nn2cccc12	i
CN(Cc1ccccc1)c1ccc2nnc(-c3ccccn3)n2n1	i
COCCCNC(=O)c1ccc(-n2c(-c3ccccc3)cc3c2CCCCC3)cc1	i
Cn1ccc(Nc2nccc3c(=O)cc(-c4cn[nH]c4)oc23)n1	i
Cc1nn(CC(=O)N2CCN(c3ccc(Cl)cc3)CC2)c(=O)c2nc(C(C)C)sc12	i
Nc1nc2c(s1)C(c1cccc(F)c1F)CC(=O)N2 (centres undefined)	22µM*
CC(=O)Nc1ccc(CN2CCC3(CC2)CC(=O)c2ccccc2O3)cc1	22µM*
Cc1noc(C)c1-c1cc2c(cc(C)n2CCN(C)C)c(-c2cccc(O)c2)n1	i
Cc1ccc(-c2nnc([C@H]3CCN(C(=O)c4ccccc4)C3)o2)cc1	i
SMILES	KDM5B inhibitor
Cc1ccc(-c2cc3c(=O)n(CCNC(=O)C4CCCCC4)ccn3n2)cc1C	i
COc1ccc(-c2nc3sc(CCNC(=O)C(=O)Nc4ccc(C)cc4C)c(C)n3n2)cc1	i
COc1ccc([C@@H](NC(=O)c2cc3ncccn3n2)C2CC(O)C2)cn1 (some centres undefined)	i
CN1CC(=O)N(c2ccccc2F)Cc2c(NCCc3ccc(Cl)cc3)ncnc21	25µM*
CN(C)C(=O)c1nc(-c2cccc(C(F)(F)F)c2)c2ccccn12	35µM*
CNS(=O)(=O)CCNc1nc(-c2ccccn2)nc2c1c(C)nn2C	22µM*
COc1ccccc1Cn1cc(C(=O)c2ccccc2)c(=O)c2cc(OC)c(OC)cc21	i
COc1ccc(-c2[nH]nc3ncc(-c4ccc(F)cc4OC)nc23)c(C)c1	7.9µM*
CCn1ncc(CN2CCCC23CCN(c2ccc(C(F)(F)F)cn2)CC3)c1C	28µM*
CCCc1noc(-c2ccn3c(CNC(=O)c4ccoc4)nnc3c2)n1	i
O=C(O)C1(c2ccccc2)CCN(S(=O)(=O)c2ccccc2)CC1	i
CCC(CC)c1nnc(NC(=O)CCc2c[nH]c3ccccc23)s1	i
COCCC1(NS(C)(=O)=O)CCN(C(=O)c2ocnc2C)CC1	i
O=C(NC1CCCC1)C1(CCO)CC12CCOCC2 (centres undefined)	i
COc1cc(/C=C/C(=O)c2ccc(OC(=O)c3cccs3)cc2)cc(OC)c1OC	i
CC1(C)C=C(CC(=O)O)CC(C)(C)N1	i
CC(=O)N1Cc2ccccc2OC2(CCN(C(=O)N(C)C)CC2)C1	i
Cc1ccc(NC(=O)N2CCN(C(=O)N3CC4CC(C3)[C@H]3CCCC(=O)N3C4)CC2)cc1C (some centres undefined)	i
Cc1ccc(NC(=O)Cn2nnc(C(=O)NCc3cccs3)c2N)cc1Cl	i
O=C(O)c1cccc(NC(=O)c2cccc(S(=O)(=O)Nc3cccc(F)c3)c2)c1	i
Cc1cc2occ(CC(=O)Nc3cccc(S(=O)(=O)N4CCOCC4)c3)c2cc1C(C)C	i
O=C(C1CCCCC1)N1CCCC2(COc3ccccc3[S+](=O)([O-])N2)C1 (centres undefined)	i
COC(=O)CN1CCN(c2nc3c(c(=O)[nH]c(=O)n3C)n2Cc2ccc(Br)cc2)CC1	i
COc1ccc(C2Cn3cnc(C(=O)N4CCC(C(=O)NC5CCC(C)CC5)CC4)c3CO2)cc1 (centres undefined)	i
N#Cc1ccccc1-c1ccc(C=O)o1	i
SMILES	KDM5B inhibitor
CN(C)C[C@@H]1CN(c2ccncn2)C[C@H]1NC(=O)c1c(F)cccc1F	i
COc1ccc(F)cc1-c1cccc(C(=O)O)c1	i
COC(=O)c1ccc(C(=O)N2CCC3(CCCN(CC4CCCCC4)C3)C2)cc1 (centres undefined)	i
CC(C)c1ccc(S(=O)(=O)N2[C@@H]3CC[C@H]2CC(NC(=O)c2ccncc2)C3)cc1 (some centres undefined)	i
CC(C)(C)CC(C)(C)NC(=O)CCNC(=O)c1ccccc1	i
CC(=O)/C=C/c1ccccc1Oc1c(F)c(F)nc(F)c1F	i
COc1ccc(C2=NOC3(CCCN(C(=O)c4ccccn4)C3)C2)cc1 (centres undefined)	i
COc1ncccc1CNC(=O)Cc1ccccc1Cl	i
O=C(NCc1ccc(N2CCCC2)nc1)c1ccc(O)c(Cl)c1	i
COc1cc(OC)cc(C(=O)N2CCCC(c3noc(COc4ccccc4F)n3)C2)c1 (centres undefined)	i
O=C(O)C1CCc2nnc(C3CCCN([S+](=O)([O-])c4ccccc4)C3)n21 (centres undefined)	56µM*
O=C1NC2(CCCN(C(=O)c3ccccc3)C2)COc2ccccc21 (centres undefined)	i
Cc1ccc2c(c1)C1C[N+](C)(Cc3ccccc3)CCC1N2C(=O)c1ccc(F)cc1 (centres undefined)	i
O=C(COC(=O)c1ccccc1-c1ccc(C(F)(F)F)cc1)c1cccc([N+](=O)[O-])c1	i
CC1(C)CNC(=O)c2nc(CCN3CCCc4ccccc43)[nH]c2C1	16µM*
C[C@@H](NC(=O)N1CCC(n2cc(CO)nn2)CC1)c1ccc(F)cc1	i
CS(=O)(=O)N[C@H]1C[C@H]2C(=O)Nc3ccc(-c4cccc(C(F)(F)F)c4)cc3C(=O)N2C1	i
CC(=O)Nc1ccc(NC(=O)CCNc2c(-c3ccc(F)cc3)nc3cnccn23)cc1	28µM*
Cn1cc([C@@H](NC(=O)c2ccc3scnc3c2)C2CC(O)C2)cn1 (some centres undefined)	i
O=C1COc2ccc(Nc3ccccc3)nc2CN1CCOc1ccccc1	40µM*
O=C(NCc1cccs1)c1nc(-c2ccsc2)c2ccccn12	40µM*
CN(Cc1cc(-c2ccccc2)n[nH]1)c1cc(C2CC(N)C2)ncn1 (centres undefined)	i
